# Only a selection was taken, and hits are over-represented in it overall.
# Mito fusion act – blocks mitochondrial division or promotes mitochondrial fusion. S. cerevisiae fusion-defective mutant growth rescue, CellTiterGlo 48 h. 320,000 tested, 0.23% active. Potency, µM (titrated, usually from 46.1 µM), inactives show at the highest dose growth rescue (activation), actives largely listed as activators; further: potency means the concentration at half of the fitted maximal effect; % of control where 0% means no effect; nearly all actives have a fitted effect of over 45% in size
#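 Temperature-sensitive fusion-defective S. cerevisiae (e.g. fzo1-1, mgm1-5) were grown with compound in YPEG medium (3% ethanol, 3% glycerol) for 48 hours at 37C. Growth rescue was measured as viability by CellTiterGlo luminescence after 10 minutes at ambient.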
# ClpP mod – qHTS Assay for Activators of ClpP. AID 651965, 2013. ATP-dependent Clp protease proteolytic subunit (Bacillus subtilis (strain 168)), P80244. purified B. subtilis ClpP, FRET peptide cleavage, 20 min. Potency, µM (series often up to 57.5 µM), for inactives: top-dose activity change, negative = active. 340,000 tested, 1.9% active; active means well fitted falling curve with a large enough effect; inconclusive means small, poorly fitted or top-dose-only effect; inactive means no such curve, though single readings can be large or run the other way; further: potency means the concentration at half of the fitted maximal effect; the source files actives as falling curves though it sought activators and does not explain the sign; nearly all actives have a fitted effect of over 65% in size
# Target sequence (P80244 whole entry, looked up): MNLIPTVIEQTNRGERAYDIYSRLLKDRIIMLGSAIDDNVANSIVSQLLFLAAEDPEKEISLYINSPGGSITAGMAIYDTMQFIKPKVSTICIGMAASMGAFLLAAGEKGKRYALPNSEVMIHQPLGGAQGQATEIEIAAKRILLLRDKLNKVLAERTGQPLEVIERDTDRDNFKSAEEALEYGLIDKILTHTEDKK
#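 Buffer: 100 mM Tris/HCl pH8, 100 mM KCl, 0.05% low protease BSA, 2.5% glycerol, 0.01% Tween-20. ClpP 10 microg/mL final; 20 min RT; delta FRET normalized to ADEP and DMSO controls.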
# LDHA inh – blocks human lactate dehydrogenase A; purified LDHA, NADH/diaphorase-resazurin fluorescence; stronger effect = lower value; AID 1347041; activity change, % (values are at about 110 or 230 µM); 480,000 tested, 0.15% active; P00338; in the data active means activity change below about -30%; inconclusive means mostly about -25% to -30%;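 further: plate controls were DMSO wells for no effect and wells without enzyme for full effect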
#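 LDH5 2 nM; NADH 0.06 mM, pyruvate 0.2 mM; 200 mM Tris pH 7.4, EDTA, Tween-20; 5 min RT. Detection: diaphorase 0.133 mg/mL + resazurin 37 µM, fluorescence ex540/em590 at 0 and 20 min; normalized to enzyme-free and DMSO wells.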
# mIDH1 inhibitor – human IDH1 R132H inhibition; O75874; Potency, µM (titrated, usually from 76.6 µM), inactives show top-dose activity change, negative = inhibition, most hits filed as inhibitors; IDH1-R132H enzyme, NADPH consumption, diaphorase/resazurin fluorescence; 390,000 tested, 0.093% active; further: potency means the concentration at half of the fitted maximal effect; on the % scale 0 is the no-effect control and ±100 the full control effect; nearly all actives have a fitted effect of over 65% in size
#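 IDH1-R132H (0.5 ug/mL dispensed) in pH 7.5 Tris buffer was preincubated 30 min with compound, then given a substrate mix of 0.016 mM NADPH and 2 mM alpha-KG for 80 min at room temperature; remaining NADPH was read by diaphorase/resazurin fluorescence.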
# ASM inhibitor – human S-ASM enzyme inhibition. placental ASM, HMU-PC fluorogenic substrate, 60 min. Potency, µM (doses to about 57.5 µM), inactives show at the top dose activity change, negative = inhibition, most hits filed as inhibitors. 340,000 tested, 0.006% active; further: potency means the concentration at half of the fitted maximal effect
# Target sequence (P17405 47-631 limits assumed): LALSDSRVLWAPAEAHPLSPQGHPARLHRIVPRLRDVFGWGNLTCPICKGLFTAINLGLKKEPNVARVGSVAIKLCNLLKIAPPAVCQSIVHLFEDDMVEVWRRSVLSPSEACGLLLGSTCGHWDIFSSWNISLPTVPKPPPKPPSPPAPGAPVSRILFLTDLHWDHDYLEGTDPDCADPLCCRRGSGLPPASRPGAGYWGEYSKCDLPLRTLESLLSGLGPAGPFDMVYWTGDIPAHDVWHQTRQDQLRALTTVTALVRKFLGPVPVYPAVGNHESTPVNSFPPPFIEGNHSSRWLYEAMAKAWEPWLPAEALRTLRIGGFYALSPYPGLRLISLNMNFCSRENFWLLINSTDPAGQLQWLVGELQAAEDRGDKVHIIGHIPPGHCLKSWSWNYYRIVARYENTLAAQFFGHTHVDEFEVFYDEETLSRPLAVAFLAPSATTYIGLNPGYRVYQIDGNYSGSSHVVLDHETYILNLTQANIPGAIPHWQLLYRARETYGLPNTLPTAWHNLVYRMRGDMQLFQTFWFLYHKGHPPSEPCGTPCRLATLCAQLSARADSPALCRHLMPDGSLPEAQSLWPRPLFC
#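 Steps: dispense placental human ASM, pin compound, wait 10 min at room temperature, add HMU-PC0 substrate at 9 uM final, incubate 60 min at 37 °C, add stop solution raising pH to 10, read fluorescence.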
# RGS4 inhibitor – blocks human RGS4-accelerated GTP hydrolysis. Transcreener GDP fluorescence polarization, RGS4-accelerated GTP hydrolysis. Potency, µM (highest dose often 114 µM), for inactives: at the highest dose activity change, negative = inhibition, usual class: inhibitors. 390,000 tested, 0.039% active; further: potency means the concentration at half of the fitted maximal effect; on the % scale 0 is the no-effect control and ±100 the full control effect; nearly all actives have a fitted effect of over 75% in size
#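 MLSMR compounds (23 nl, pin-transferred) preincubated 10 min at room temperature with a 500nM (2x) first reagent, then RGS4 at 900nM (2x) plus Transcreener GDP mix added; fluorescence polarization (620/688 nm) read before and after 90 min at 30 °C.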
# Active calls of the source: *; i = inactive; u = inconclusive; x = not tested or not shown; [ ] = another dose, or the depositor's remark. Unless noted, the call rests on the fitted dose curve; in most records, active means well fitted curve in the direction sought with a large enough effect; inconclusive means small, poorly fitted or top-dose-only effect, or another doubt; inactive means no such curve, though single readings can be large; an effect the other way counts as inactive or inconclusive.
SMILES,Mito fusion act,ClpP mod,LDHA inh,mIDH1 inhibitor,ASM inhibitor,RGS4 inhibitor
CN1CCN(CCCNC(=O)Cc2ccc(C(F)(F)F)cc2)CC1,x,x,5,x,x,x
COc1cccc(C(=O)Nc2ccc3oc(C)nc3c2)c1OC,x,x,2,x,x,x
O=C1CCCN1CCCn1cnc2c([nH]c3ccc(F)cc32)c1=O,-4%,u,-15,20%,1%,-1%
COCCNC(=S)N(C)[C@H]1C[C@H]2c3cc(-c4ccccc4)ccc3CCN2C(=O)[C@H]1[C@H](C)O,x,-2%,-32*,-4%,x,x
CN(C)S(=O)(=O)c1cccc(NC(=O)c2ccccc2OCc2ccc(F)cc2)c1,-4%,20µM*,-2,4%,-11%,15%
NC(=O)C1CCN(C(=S)c2ccc(-c3ccc(Br)cc3)o2)CC1,1%,x,-3,6%,-1%,u
COc1ccc(CN2CCN(Cc3ccco3)CC2)cc1OC,5%,0%,-34*,12%,5%,-2%
CCS(=O)(=O)N1CCC(NC(=O)c2ccccc2C(=O)c2ccc(Cl)cc2)CC1,x,x,-31*,x,x,x
COc1ccccc1C(=O)Nc1c(C(=O)c2ccccc2)oc2ccccc12,x,-1%,2,3%,x,-36%
CC(NC(=O)/C=C/c1ccc(Cl)cc1)C12CC3CC(CC(C3)C1)C2 (stereo not drawn),x,x,3,x,x,x
O=C(O)CC/C=C\CC[C@H]1[C@@H](N2CCCCC2)[C@@H](O)C[C@@H]1OCc1ccc(-c2ccccc2)cc1,x,x,x,x,x,8.4µM*
COCCNC(=O)CSc1c2c(nc3ccc(Cl)cc13)CCCC2,18µM*,1%,0,-1%,4%,-6%
CSc1ccc(CCNC(=O)c2cc3cc(S(=O)(=O)N4CCCCC4)ccc3n2C)cc1,x,22µM*,-10,-8%,x,37%
O=c1cc(-c2ccccc2)nc2cc(-c3ccc(Br)cc3)[nH]n12,2%,u,-12,-1%,17%,4%
CC1=C(C(=O)OC(C)C)C(c2cccc(Cl)c2Cl)CC(=O)N1 (stereo not drawn),x,x,-8,x,x,x
Cc1nn2c3ccccc3n(CCN3CCCCC3)c2nc1=O,-1%,u,-3,4%,4%,10%
CCOC(=O)C1C(C#N)=C(N)OC(C)=C1c1ccncc1 (stereo not drawn),-1%,32µM*,9,-5%,4%,7%
Cc1ccc(COC(=O)Cn2cnc3c2c(=O)n(C)c(=O)n3C)cc1,x,x,7,x,x,x
CC(C)Oc1cccc(-c2cc(C(=O)NC(=S)N(C)c3ccccc3C(=O)O)c3ccccc3n2)c1,0%,6.3µM*,2,3%,35%,-21%
NS(=O)(=O)c1ccc(CCNC(=O)C2CCCN2C(=O)OCc2ccccc2)cc1 (stereo not drawn),-4%,32µM*,-13,1%,-3%,-39%[11.4 µM]
CCOC(=O)c1ccccc1NC(=O)Cn1c2ncccc2c(=O)n1-c1ccccc1,x,11µM*,-3,0%,x,-4%
CC(C)(C)CC(=O)NCCCNC(=O)c1cccc(O)c1,x,x,1,x,x,x
O=C(CCSc1nnc2ccc3ccccc3n12)Nc1ccc(F)cc1,-1%,-23%,-2,5%,57%,-33%[11.4 µM]
CC(C(=O)NC1CCCC1)N(C(=O)c1ccc(-c2ccccc2)[nH]1)c1ccccc1F (stereo not drawn),3%,32µM*,-6,-1%,-10%,-21%
COc1ccc(-c2cc(C(=O)OCC3CCCO3)c3ccccc3n2)cc1OC (stereo not drawn),x,x,3,x,x,x
SMILES,Mito fusion act,ClpP mod,LDHA inh,mIDH1 inhibitor,ASM inhibitor,RGS4 inhibitor
COc1ccc(-c2nnc(SCc3cc(-c4cccs4)on3)o2)cc1,x,x,-2,x,x,x
COc1ccc(CNC(=O)c2cnc3sc(N4CCCC4)nn3c2=O)cc1OC,x,16µM*,-5,16%,x,13%
CCOC(=O)c1oc2ccccc2c1NC(=O)c1ccccc1OC,8%,35µM*,-1,0%,-1%,26%
CCN(CC(=O)NC(C)C)Cc1nc2sc3c(c2c(=O)[nH]1)CCC3,-2%,13µM*,-3,-2%,6%,25%
CN1c2ccccc2Oc2nnc(Cl)cc21,7%,x,-7,3%,i,5%
Cc1nn(-c2ccccc2)c2sc(C(=O)NCCN3CCOCC3)cc12,-5%,28µM*,-2,0%,-3%,30%
Oc1ccc(-c2nc3ccc4ccccc4c3c3c2CCC3)cc1O,16µM*,-2%,7,-22%,-22%,25%
CC(C)(C)NC(=O)CSc1nc(-c2ccco2)nc2ccccc12,x,x,12,x,x,x
CCCN1C(=O)c2[nH]nc(-c3ccccc3O)c2C1c1ccc(OCc2ccccc2)c(OC)c1 (stereo not drawn),x,-3%,1,-26%,x,4%
COc1cc(Cl)cc(/C=C/c2ccc3ccccc3n2)c1OC(C)=O,8%,25µM*,2,7%,0%,-13%
CCn1c(-c2ccco2)nc2ccccc21,5%,32µM*,-6,10%,1%,-19%
CCOc1ccccc1OCC(=O)Nc1ccc2[nH]c(=O)[nH]c2c1,1%,-1%,0,2%,0%,-27%
O=C1c2cccc3cccc(c23)C(=O)N1c1ccncc1,-5%,10µM*,-8,6%,12%,-15%
COCc1nc2sc3c(c2c(=O)[nH]1)CCCC3,22µM*,-5%,0,3%,-1%,-27%
Cc1nn(-c2ccc(F)cc2)c2sc(C(=O)OCC(=O)N3CCC(C)CC3)cc12,8%,22µM*,-7,5%,-11%,-22%
COc1ccc(-n2cc(-c3ccccc3)c3c(N4CCOCC4)ncnc32)cc1,3%,x,0,-12%,-8%,-15%
COCc1cc(C)n(CC(=O)Nc2ccccc2C(=O)OC)c(=O)c1C#N,-2%,18µM*,-1,5%,6%,-1%[56.9 µM]
COc1cccc2cc(-c3nnc(SCC(=O)Nc4ccccc4C(C)C)n3N)oc12,x,x,-17,x,x,x
CC(=O)N/N=c1\sc2ccccc2n1C,-5%,x,-10,1%,0%,-9%
COC(=O)c1cccc(S(=O)(=O)N(Cc2ccco2)Cc2cc3ccc(OC)cc3[nH]c2=O)c1,2%,u,-3,4%,-11%,2%
Cc1ccc2nc(-c3ccc(NC(=O)C4CCCO4)cc3)[nH]c2c1 (stereo not drawn),2%,32µM*,-3,8%,-2%,-20%
O=C(OCc1ccccc1)N1CCC2CC1c1cc(/C=C/CCCSc3ncccn3)ccc12 (stereo not drawn),x,-1%,-34*,-13%,x,x
CN(C)c1ccc(C(=O)NNC(=O)c2ccc(F)cc2)cc1,x,x,7,x,x,x
O=C(OCC(=O)N1CCCCC1)c1n[nH]c(=O)c2ccccc12,3%,x,-8,0%,0%,8%
CCOc1ccc(/C=N/NC(=O)c2ccccc2NC(=O)c2ccc(OC)cc2)cc1,5%,28µM*,-4,0%,u,12%
